# Assay results taken from ChEMBL document CHEMBL3988442, “University of Dundee, Small-Polar-MMV Screening Library” (2021).
# Where “and” joins values, the source holds several entries; their conditions need not be identical. Identical values can stand only once. Out of some 34,000 compounds screened, about 290 (0.85%) showed an effect of 50% or more. Only a selection was taken, and strong results are over-represented in it overall.
# Tested on: Plasmodium falciparum
# Test: Plasmodium falciparum sporozoite viability assay
# Assay type: functional, organism-based
# Parameters: scale not given: in the data most compounds retested in dose-response had high values
Structure (SMILES),Percent Effect,Percent Effect (10 mM as filed; unlikely as a test dose)
O=C(c1ccsc1)N1CCN2C[C@H](OCc3ccccn3)C[C@H]2C1,1.117%,
O=C(Cc1ccccn1)N1CCN2C[C@H](OCCN3CCCC3)C[C@H]2C1.O=C(O)C(F)(F)F.O=C(O)C(F)(F)F.O=C(O)C(F)(F)F,-8.505%,
CC(C)(C)n1cc(C2=CCN(CCNC(N)=O)CC2)cn1,,-28.2% and -25.06%
O=C(O)C(F)(F)F.O=C(O)C(F)(F)F.c1cnc(N2CC3(CCN(Cc4ccncc4)C3)C2)nc1,-6.54%,
O=C(O)C(F)(F)F.O=C(O)C(F)(F)F.O=S(=O)(C1CC1)N1CCC2(CC1)CN(Cc1ccccn1)CCO2,0.5199%,
CCc1nc(CNC(C)Cn2cccn2)cs1 (configuration not stated),4.8%,
COCCN1CCOCC12CCN(C(=O)c1ccncc1)CC2.O=C(O)C(F)(F)F,-4.875%,
c1cnc(Nc2ccc(C3CCCCN3)cn2)cn1 (configuration not stated),,-2.241% and -0.3197% and -12.37%
Cc1cc(C)nc(C2CCCNC2)n1.Cl.Cl (configuration not stated),16.42%,
CC(C)(C)n1cc(C2=CCN(CCc3ccccc3)CC2)cn1,,84.88% and 75.7% and 89.28%
CC(C)(C)n1cc(C2=CCN(CCNC(=O)c3ccccc3)CC2)cn1,,-11.67% and -1.893%
O=C(O)C(F)(F)F.O=C(O)C(F)(F)F.c1cncc(OC[C@@]23CCC[C@@H]2CN(C2CCOCC2)C3)c1,9.846%,
Cc1nc(O)cc(CN2CC=C(c3cnn(C(C)(C)C)c3)CC2)n1,,-34.41% and -32.55%
Cl.FC(F)(F)c1nc(C2CCCNC2)no1 (configuration not stated),6.016%,
Cc1cccc(Nc2ccc(C3CCCCN3)cn2)n1 (configuration not stated),,97.8% and 85.07% and 40.73%
CCS(=O)(=O)N1CCN(CC2CC2)c2ncccc2C1,11.27%,
CNC(=O)[C@@H]1CN(Cc2ccccc2)C[C@H]1C(=O)c1ccc(F)cc1,12.45%,
Cc1cc(O)nc(C2CCCNC2)n1.Cl (configuration not stated),1.062%,
CC(C)(C)n1cc(C2=CCN(CCN3CCCCCC3)CC2)cn1,,-30.5% and -32%
O=C(O)C(F)(F)F.O=C(O)C(F)(F)F.c1cncc(N2CCOCC3(CN(Cc4cccs4)CCO3)C2)c1 (configuration not stated),7.302%,
CC(C)(C)n1cc(C2=CCN(CCc3ccccn3)CC2)cn1,,78.88% and 77.42%
O=C(O)C(F)(F)F.O=C(O)C(F)(F)F.c1cncc(COCC2CC[C@H]3[C@H]2OCCN3Cc2ccoc2)c1 (some centres not stated),12.08%,
